High-throughput results as filed in PubChem BioAssay.
FEN1 inhibitor = blocks human flap endonuclease 1; P39748; Recombinant FEN1 flap cleavage, fluorescence, 15 min; Potency, µM (top dose mostly 114 µM), most hits filed as inhibitors; 390,000 compounds, 0.35% hits; AID 588795; note: nearly all actives have a fitted effect of over 65% in size
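Reaction started by adding substrate (50 nM final) to 10 nM enzyme after 15 min room-temperature compound preincubation. Reads at 0 and 15 min, with data normalized and fitted to a four-parameter Hill equation.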
Pol kappa inh = blocks human DNA polymerase kappa activity. Q9UBT6. purified Pol kappa, fluorescent DNA synthesis assay, 10 min. Potency, µM (doses to about 107 µM), actives largely listed as inhibitors. 400,000 compounds, 0.53% hits
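Kinetic fluorescence screen: compound preincubated 15 min RT with 10 nM enzyme; 50 nM substrate (final) initiates; reads at 0/10 min.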
Pol beta inh = inhibitors of human DNA polymerase beta. P06746. AID 485314. 340,000 compounds, 1.3% hits. Pol beta primer extension/strand displacement, fluorescence kinetic. Potency, µM (series often up to 114 µM), actives largely listed as inhibitors
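Pol beta (10 nM) and compounds were preincubated 15 min at room temperature, then 50 nM substrate (final) started primer extension/strand displacement. Reads were taken at 0 and 10 min; concentration-response data were fitted to a four-parameter Hill equation.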
TDP1 block = blocks human tyrosyl-DNA phosphodiesterase 1 | Q9NUW8 | recombinant TDP1, AlphaScreen DNA substrate cleavage | Potency, µM (doses to about 130 µM), most hits filed as inhibitors | 350,000 compounds, 0.28% hits | AID 485290; note: nearly all actives have a fitted effect of over 40% in size
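Enzyme-compound mixtures sat 15 min at room temperature, followed by a 5 min reaction with 15 nM final substrate and 10 min with AlphaScreen beads. Recombinant human Tdp1 was used at 1 nM final.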
POLI inh = blocks human DNA polymerase iota activity. Potency, µM (highest dose often 115 µM), hits mostly inhibitors. 390,000 compounds, 1% hits. Q9UNA4. Pol iota fluorescent replication assay, 10 min
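Fluorescent replication assay read twice, at 0 min and 10 min after adding 50 nM (final) substrate. Enzyme (10 nM) and compounds were first incubated 15 min at room temperature; enzyme-free buffer wells were negative controls.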
POLH inh = blocks human DNA polymerase eta activity; Potency, µM (titrated, usually from 114 µM), usual class: inhibitors; Q9Y253; recombinant Pol eta, fluorescent DNA replication assay; 390,000 compounds, 1.2% hits
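Fluorescent replication assay: 50 nM final substrate added after a 15 min room-temperature compound preincubation with 10 nM enzyme. Signal taken at 0 min and again at 10 min.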
A number is an active result; i = inactive; ? = inconclusive; nt = no result given; [ ] = dose if it differs, or a comment. The list is not random: actives were taken first. Their share in the collection is about 2.4%. Calls come from the whole dose curve; as a rule, active = well fitted curve in the direction sought with a large enough effect; inconclusive = small, poorly fitted or top-dose-only effect, or another doubt; inactive = no such curve, though single readings can be large; an effect the other way counts as inactive or inconclusive.

SMILES	FEN1 inhibitor	Pol kappa inh	Pol beta inh	TDP1 block	POLI inh	POLH inh
COC(=O)c1ccc2c(c1)C(C)(C)C(/C=C/c1ccccc1O)=[N+]2C	50µM	35µM	?	i	28µM	i
COc1ccc(OC2C=CC(c3ccccc3)OC2CO)cc1 (configuration not stated)	nt	nt	nt	i[21 µM]	nt	nt
C=C(C)C(=O)N1CC2(CC(c3cccc(NC(=O)/C=C\C)c3)=NO2)C[C@H]1C(N)=O (some centres not stated)	i	i	i	i	i	i
Cc1cccc(-c2nc3c(cnn3-c3ccccc3)c(=O)n2-c2ccc(Cl)cc2)c1	i	i	i	i[12.3 µM]	?	i
CCC(=O)NC(c1cc(Cl)c2cccnc2c1O)c1cccn1C (configuration not stated)	nt	nt	nt	i	nt	nt
CCc1ccccc1NC(=O)CCS(=O)(=O)c1ccc(OC)cc1	i	i	35µM	nt	i	?
COc1cccc2cc(-c3csc(CCn4nc(C)cc4C)n3)c(=O)oc12	i	i	i	i	i	?
COc1ccc(OC)c(/C=C/c2ccccc2)c1	i	i	nt	nt	i	nt
Cc1cc(-c2csc(NC(=O)c3ccc(=O)[nH]c3)n2)c(C)n1Cc1ccco1	i	i	8.9µM	2.2µM	?	i
COc1ccc(-c2coc3cc(O)ccc3c2=O)cc1	i	i	nt	i	i	i
N#CC1=C(c2ccc(-c3ccccc3)cc2)COC1=O	i	i	?	i	?	89.1µM
Cc1ccc(S(=O)(=O)N2CCN(c3nc(N(C)c4cc(Cl)ccc4O)nc4ccccc34)CC2)cc1	i	i	nt	nt	i	nt
O=C1C2C3C=CC(C3)C2C(=O)N1CNc1ccc(O)cc1 (configuration not stated)	nt	nt	40µM	i	nt	nt
CCOc1ccc(/C=C/c2ccc3ccccc3[n+]2C)cc1OCC	?	45µM	nt	nt	?	nt
CCn1c(SCC(=O)NC(C)c2ccccc2)nc2ccccc21 (configuration not stated)	i	i	i	i	i	i
COc1ccc(C(=O)Nc2cccc3cccnc23)cc1OC	i	i	i	i	i	i
CC1=NN(c2ccc(Br)cc2)C(=O)/C1=C/c1ccc(-c2ccccc2C(=O)O)o1	?	i	i	nt	?	79.4µM
C#CCOCCOCCOCCNc1nc(N2CCN(C(=O)[C@H]([C@@H](C)CC)n3cc([C@@H](N)CC(C)C)nn3)CC2)nc(N2CCN(C(=O)[C@H](CCCCN)n3cc([C@@H](N)CC(C)C)nn3)CC2)n1	i	i	i	i	14.1µM	i
COc1ccc(C(=O)COC(=O)c2cccnc2Cl)c(OC)c1	i	?	13µM	i	40µM	50µM
CCOc1ccc(-c2cn3c(n2)sc2cc(C(=O)N4CCCC(C)C4)ccc23)cc1 (configuration not stated)	i	i	i	i	i	i
COc1ccccc1NC(=O)CCC(=O)O	i	i	i	i	i	i
CCN(CC)C(=O)COc1ccc2c(-c3ccc(OC)cc3)cc(=O)oc2c1	i	i	i	79.4µM	i	i
CC1(C)CC(=O)C2=C(C1)NC(Nc1nc3ccccc3o1)=NC2c1ccccn1 (configuration not stated)	i	i	i	i	i	i
Cc1nc([N+](=O)[O-])cn1CC(O)c1ccc2c(c1)OCO2 (configuration not stated)	i	i	nt	nt	?	nt
COc1ccc(C2Nc3ccccc3C(=O)N2Cc2ccccc2)cc1COc1cccc(C(F)(F)F)c1 (configuration not stated)	nt	nt	nt	i	nt	nt
SMILES	FEN1 inhibitor	Pol kappa inh	Pol beta inh	TDP1 block	POLI inh	POLH inh
O=C(N/N=C/c1cc([N+](=O)[O-])ccc1O)c1cccc(NC(=O)c2cccc(Cl)c2)c1	i	i	i	56µM	i	i
COc1ccc(/C=C/c2cc[n+](C)c3ccccc23)cc1OC	44.7µM	?	nt	nt	?	nt
COc1ccc(OC)c(NC(=O)CN2C(=O)CCc3cc(S(=O)(=O)N4CCCCC4)ccc32)c1	i	i	i	i	i	i
Nc1ccc(O)c(C(=O)O)c1	nt	1.1µM	nt	nt	nt	nt
COc1cc(/C=C2\SC(N)=NC2=O)ccc1OCC(=O)Nc1ccc(C)cc1	i	i	3.5µM	i	79µM	?
CCn1cc(S(=O)(=O)c2ccccc2)c(=O)c2cc(F)c(N3CCCC3)cc21	i	i	i	i	i	i
Cn1c(SCc2ccccc2)nccc1=O	i	i	nt	nt	i	i
Cc1ccc2[nH]c3nc(N/N=C/c4cccc(O)c4)nnc3c2c1	i	i	5.01µM	nt	?	i
O=C1NN(c2ccccc2)C(=O)/C1=C\c1cccc(OC(=O)c2cccs2)c1	i	i	28µM	nt	?	28µM
O=C(Nc1cccc([N+](=O)[O-])c1)c1cccc(C(=O)Nc2cccc([N+](=O)[O-])c2)c1	i	i	1.1µM	i	i	i
O=C(CCCCCCCCC(=O)N/N=C/c1ccco1)N/N=C/c1ccco1	i	i	50.1µM	i	?	i
CCCc1nnc(NC(=O)Cc2coc3ccc(C)cc23)s1	i	i	i	i	i	i
CCC(=O)OCOc1ccc(/C=C2/CCC(CN(C)C)C2=O)cc1 (configuration not stated)	i	i	nt	nt	?	12.6µM
COc1ccc(C=O)cc1COc1ccc(NC(C)=O)cc1	nt	nt	nt	i	nt	nt
Cc1oc2c(cc(NS(=O)(=O)c3ccc(F)cc3)c3ccccc32)c1C(=O)O	i	i	i	i[0.0935 µM]	?	?
N=c1oc2cc(O)ccc2cc1C(=O)Nc1ccc(Cl)cc1	i	i	i	nt	i	79.4µM
CCN(CC)c1ccccc1/C=C/[n+]1ccc(CCCCI)c2ccccc21	?	50µM	nt	nt	?	nt
Cc1ccc([N+](=O)[O-])cc1-c1ccc(/C=C(\C#N)c2[nH]nc(N)c2C#N)o1	?	?	6.3µM	i	56µM	?
Nc1ccc(O)cc1	?	89µM	nt	i	7.1µM	nt
CSCC[C@@H]1NC(=O)C/C=C\[C@@H](C)COC(=O)[C@@H](C)COC1=O	nt	nt	nt	i[21 µM]	nt	nt
O=C(CN(c1ccccc1)S(=O)(=O)c1ccccc1)NCCSCc1ccco1	i	79µM	56µM	28µM	?	?
Cc1cc(C(Br)(Br)Br)nc2ccccc12	i	i	nt	nt	?	nt
Cc1ccc(C2=NN(C(=O)CCCC(=O)O)C(c3ccco3)C2)cc1 (configuration not stated)	i	i	89µM	i	i	i
COC(=O)c1ccc(C(NC(=O)OCc2ccccc2)/C(I)=C/[C@@H](C)C(=O)Nc2ccccc2)cc1 (some centres not stated)	nt	nt	nt	i	nt	nt
NCc1ccccc1CC(=O)N[C@@H]1C(=O)N2C(C(=O)O)=C(CSc3nnnn3CC(=O)O)CS[C@@H]12	nt	i[19.4 µM]	nt	10µM	nt	nt
O=C(COc1ccc(/C=N/NC(=O)c2cc3ccccc3o2)cc1Br)Nc1ccccc1	?	i	5.62µM	i	?	0.891µM
O=C(Cc1ccc(F)cc1)NO	i	i	nt	nt	i	nt
CCCc1cc(CN2CCOCC2)c(O)c(CN2CCOCC2)c1O	i	i	nt	nt	i	i
COc1ccc(NC(=O)CCS(=O)(=O)c2ccc3c(c2)oc(=O)n3C)cc1	i	i	?	nt	50µM	?
CC(C)CCn1c(SCC(=O)N2CC(=O)Nc3ccccc32)nc2scc(-c3cccs3)c2c1=O	i	?	22.4µM	i	?	?
